The values below come from PubChem BioAssay (NCATS).

Assay [1] addresses Cytochrome P450 1A2 (Homo sapiens) (UniProt P05177). Briefly: p450-cyp1a2 (AID 410; calls by dose curve; further: potency means the concentration at half of the fitted maximal effect). The method, boiled down:
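Read-out is luminescence from luciferin produced by CYP1A2 demethylation of Luciferin-ME (100uM, at Km). Detection reagent stopped the 60 min NADPH-dependent reaction; signals were normalized to 57 uM furafylline.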

The target of assay [2] is Glucocorticoid receptor (Homo sapiens) (UniProt P04150). Briefly: GR-EFC Redistribution (AID 451; calls by dose curve; further: potency means the concentration at half of the fitted maximal effect). The settings on record: CHO-K1 GR-EFC translocation, beta-gal luminescence, 2 h. The method, boiled down: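 CHO-K1 cells expressing nuclear EA and GR-ED fragments of b-gal; compounds titrated up to 46 uM final, 2 h at 37 C. GR nuclear translocation read as complemented b-gal luminescence after 1 h RT detection.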
Glucocorticoid receptor (Homo sapiens), sequence (P04150 whole entry, looked up, the tested form may be a part): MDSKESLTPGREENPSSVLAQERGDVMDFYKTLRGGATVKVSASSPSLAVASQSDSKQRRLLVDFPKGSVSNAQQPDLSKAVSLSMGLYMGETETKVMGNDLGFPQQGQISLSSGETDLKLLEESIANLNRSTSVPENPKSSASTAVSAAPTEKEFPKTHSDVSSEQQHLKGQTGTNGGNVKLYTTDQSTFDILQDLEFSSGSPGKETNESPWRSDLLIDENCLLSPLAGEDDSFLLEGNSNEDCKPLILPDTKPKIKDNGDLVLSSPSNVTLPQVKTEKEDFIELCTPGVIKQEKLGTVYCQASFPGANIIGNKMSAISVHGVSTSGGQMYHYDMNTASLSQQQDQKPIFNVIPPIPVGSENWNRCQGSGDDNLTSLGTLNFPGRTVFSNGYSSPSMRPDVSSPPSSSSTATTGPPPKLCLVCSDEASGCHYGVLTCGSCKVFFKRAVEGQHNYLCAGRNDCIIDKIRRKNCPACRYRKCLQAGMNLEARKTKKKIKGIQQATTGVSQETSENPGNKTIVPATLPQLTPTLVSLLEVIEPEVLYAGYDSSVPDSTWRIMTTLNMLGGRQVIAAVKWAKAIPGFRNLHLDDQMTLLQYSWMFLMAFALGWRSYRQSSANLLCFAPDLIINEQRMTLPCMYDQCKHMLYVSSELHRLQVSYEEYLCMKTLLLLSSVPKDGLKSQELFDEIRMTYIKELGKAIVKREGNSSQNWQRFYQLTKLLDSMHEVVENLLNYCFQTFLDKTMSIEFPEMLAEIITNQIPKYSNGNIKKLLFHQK

Assay [3] deals with Mitogen-activated protein kinase 10 (Mus musculus) (UniProt Q61831). Briefly: JNK3 AlphaScreen Assay (AID 530; active means well fitted curve in either direction with a large enough effect, not every such curve was filed as active;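 further: kinase came from lysate of stimulated human HepG2 cells; signal reports phosphorylation of biotinylated GST-cJun 1-79 at Ser73 with 10 µM ATP; series mostly up to about 57 µM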). The method, boiled down:
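HepG2 lysate (IL-1b/TNFa pre-activated) + biotin-GST-cJun 1-79 + anti-pSer73 cJun; cpd titration, 15 min RT; ATP 10 uM start; Tris pH 7.6, MgCl2, DTT, vanadate; beads in EDTA buffer; AlphaScreen.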
On the technique in general: Bead proximity is the source of the signal in Alpha formats.

Assay [4] deals with 3',5'-cyclic-AMP phosphodiesterase 4B (Homo sapiens) (UniProt Q07343). Kind of assay: qHTS Assay for Inhibitors of PDE-IV (AID 607; active means well fitted activation curve with a large enough effect in the main read-out, with a control signal flat, not every such curve was filed as active). In outline:
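ACTOne HEK293 cells carry a modified cAMP-gated CNG channel and express endogenous PDE4; plated 1000 cells/well, compounds up to 22.9 uM final. Membrane-potential dye fluorescence (ex 535/em 590) was read; parental cells received 10 uM forskolin + 100 uM RO 20-1724.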
For orientation: Quantitative high-throughput screening tests each substance at several concentrations.

Assay [5] concerns the target Cytochrome P450 2C9 (Homo sapiens) (UniProt P11712). Briefly: qHTS Assay for Inhibitors and Substrates of Cytochrome P450 2C9 (AID 883). Further: nearly all actives have a fitted effect of over 60% in size. In outline:
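Signal: luciferase luminescence reporting luciferin produced by CYP2C9. Conditions: 10nM enzyme, Luciferin-H 100uM at KM, 25mM KPO4, 37C, 60 min NADPH-driven reaction. Reference: 57uM sulphaphenazole as 100% inhibition.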

Assay [6] has as its target Cytochrome P450 2D6 (Homo sapiens) (UniProt P10635). Kind of assay: qHTS Assay for Inhibitors and Substrates of Cytochrome P450 2D6 (AID 891).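 Further: luciferin methyl ether substrate demethylated by CYP2D6 with NADPH regeneration; nearly all actives have a fitted effect of over 60% in size.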 The method, boiled down:
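Luminescent read-out of luciferin formed by 5 nM human CYP2D6 demethylating 30 uM Luciferin-ME EGE (Km level) over 60 min at room temperature after NADPH regeneration addition. Data normalized to full inhibition by 1.43 uM quinidine.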

In assay [7] the target is Cytochrome P450 2C19 (Homo sapiens) (UniProt P33261). Briefly: qHTS Assay for Inhibitors and Substrates of Cytochrome P450 2C19 (AID 899). Further: nearly all actives have a fitted effect of over 60% in size. The method, boiled down:
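Signal comes from luciferase acting on luciferin released by CYP2C19-mediated hydroxylation of Luciferin-H EGE, 10uM (KM). Assay mix: 5nM enzyme, 50mM KPO4; 60 min at 37C with NADPH regeneration. Data normalized against 57uM ketoconazole.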

The target in assay [8] is Glucocorticoid receptor (Homo sapiens) (UniProt P04150). Kind of assay: GR-GFP Redistribution (AID 450;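 active means compounds whose dose series gives a full or clear partial fitted curve of increased nuclear translocation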; further: potency means the concentration at half of the fitted maximal effect).

Values without a mark were called inactive. Results filed as inconclusive are left out. The source made the active and inactive calls. Unless noted, the call rests on the fitted dose curve; in most records, active means well fitted inhibition curve with a large enough effect; inconclusive means small, poorly fitted or top-dose-only effect; inactive means no such curve, though single readings can be large or run the other way.

Cytochrome P450 2C19 (Homo sapiens), sequence (P33261 whole entry, looked up): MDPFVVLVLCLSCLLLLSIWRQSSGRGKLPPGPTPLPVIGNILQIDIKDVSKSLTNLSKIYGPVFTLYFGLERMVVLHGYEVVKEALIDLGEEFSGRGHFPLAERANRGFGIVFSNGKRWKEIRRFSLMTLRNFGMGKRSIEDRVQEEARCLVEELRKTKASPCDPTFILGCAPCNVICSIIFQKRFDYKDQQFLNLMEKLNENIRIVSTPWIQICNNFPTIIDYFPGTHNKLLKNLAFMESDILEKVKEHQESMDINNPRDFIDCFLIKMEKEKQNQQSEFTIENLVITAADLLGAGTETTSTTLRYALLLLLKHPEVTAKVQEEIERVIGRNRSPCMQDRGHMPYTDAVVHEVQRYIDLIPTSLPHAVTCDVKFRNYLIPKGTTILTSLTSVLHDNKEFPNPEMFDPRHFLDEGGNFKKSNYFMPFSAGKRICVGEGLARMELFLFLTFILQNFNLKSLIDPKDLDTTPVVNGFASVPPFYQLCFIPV
3',5'-cyclic-AMP phosphodiesterase 4B (Homo sapiens), sequence (Q07343 whole entry, looked up): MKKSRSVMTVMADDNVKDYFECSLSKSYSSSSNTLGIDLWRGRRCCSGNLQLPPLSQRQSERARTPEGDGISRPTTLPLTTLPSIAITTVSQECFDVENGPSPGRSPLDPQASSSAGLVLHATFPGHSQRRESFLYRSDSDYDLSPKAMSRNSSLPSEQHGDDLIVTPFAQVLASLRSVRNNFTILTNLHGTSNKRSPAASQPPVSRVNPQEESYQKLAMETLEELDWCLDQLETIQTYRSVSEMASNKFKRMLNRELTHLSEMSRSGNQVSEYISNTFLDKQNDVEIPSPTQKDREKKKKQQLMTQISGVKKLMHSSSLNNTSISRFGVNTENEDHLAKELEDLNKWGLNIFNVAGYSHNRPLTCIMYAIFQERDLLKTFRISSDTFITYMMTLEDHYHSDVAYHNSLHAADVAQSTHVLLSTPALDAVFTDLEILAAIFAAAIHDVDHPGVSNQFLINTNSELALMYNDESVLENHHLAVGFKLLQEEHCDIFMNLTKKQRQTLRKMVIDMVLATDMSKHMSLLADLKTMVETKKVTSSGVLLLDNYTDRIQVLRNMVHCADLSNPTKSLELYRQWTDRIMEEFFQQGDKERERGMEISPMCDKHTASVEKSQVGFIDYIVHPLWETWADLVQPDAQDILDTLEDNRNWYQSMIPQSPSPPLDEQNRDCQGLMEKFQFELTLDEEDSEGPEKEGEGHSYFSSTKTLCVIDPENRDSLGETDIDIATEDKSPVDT
Cytochrome P450 2D6 (Homo sapiens), sequence (P10635 whole entry, looked up): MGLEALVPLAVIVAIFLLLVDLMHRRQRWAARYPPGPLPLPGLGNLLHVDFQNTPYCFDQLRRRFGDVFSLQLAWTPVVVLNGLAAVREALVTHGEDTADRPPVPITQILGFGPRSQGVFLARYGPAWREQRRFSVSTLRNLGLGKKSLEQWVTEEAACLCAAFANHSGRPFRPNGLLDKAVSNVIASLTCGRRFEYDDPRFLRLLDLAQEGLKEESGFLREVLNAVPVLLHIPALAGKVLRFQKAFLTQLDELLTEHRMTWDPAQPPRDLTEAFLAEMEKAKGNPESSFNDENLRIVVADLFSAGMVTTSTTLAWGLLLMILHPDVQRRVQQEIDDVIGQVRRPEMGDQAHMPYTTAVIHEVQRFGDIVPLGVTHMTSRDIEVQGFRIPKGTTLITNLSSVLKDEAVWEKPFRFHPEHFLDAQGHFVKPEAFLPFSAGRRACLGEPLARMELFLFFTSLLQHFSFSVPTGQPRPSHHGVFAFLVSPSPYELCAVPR
Cytochrome P450 1A2 (Homo sapiens), sequence (P05177 whole entry, looked up): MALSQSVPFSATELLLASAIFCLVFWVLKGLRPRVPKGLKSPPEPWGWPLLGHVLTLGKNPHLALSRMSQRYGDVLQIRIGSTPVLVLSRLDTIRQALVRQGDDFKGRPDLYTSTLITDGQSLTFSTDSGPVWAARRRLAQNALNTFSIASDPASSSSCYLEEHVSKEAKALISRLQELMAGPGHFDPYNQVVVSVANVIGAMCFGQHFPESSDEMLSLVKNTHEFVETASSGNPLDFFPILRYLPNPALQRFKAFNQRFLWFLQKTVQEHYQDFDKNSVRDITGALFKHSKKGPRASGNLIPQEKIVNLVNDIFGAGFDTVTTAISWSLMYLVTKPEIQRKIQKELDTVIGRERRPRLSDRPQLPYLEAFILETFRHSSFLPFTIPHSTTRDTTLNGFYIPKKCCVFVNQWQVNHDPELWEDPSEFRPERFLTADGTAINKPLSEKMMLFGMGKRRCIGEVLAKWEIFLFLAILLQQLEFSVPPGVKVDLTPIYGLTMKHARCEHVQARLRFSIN
Cytochrome P450 2C9 (Homo sapiens), sequence (P11712 whole entry, looked up): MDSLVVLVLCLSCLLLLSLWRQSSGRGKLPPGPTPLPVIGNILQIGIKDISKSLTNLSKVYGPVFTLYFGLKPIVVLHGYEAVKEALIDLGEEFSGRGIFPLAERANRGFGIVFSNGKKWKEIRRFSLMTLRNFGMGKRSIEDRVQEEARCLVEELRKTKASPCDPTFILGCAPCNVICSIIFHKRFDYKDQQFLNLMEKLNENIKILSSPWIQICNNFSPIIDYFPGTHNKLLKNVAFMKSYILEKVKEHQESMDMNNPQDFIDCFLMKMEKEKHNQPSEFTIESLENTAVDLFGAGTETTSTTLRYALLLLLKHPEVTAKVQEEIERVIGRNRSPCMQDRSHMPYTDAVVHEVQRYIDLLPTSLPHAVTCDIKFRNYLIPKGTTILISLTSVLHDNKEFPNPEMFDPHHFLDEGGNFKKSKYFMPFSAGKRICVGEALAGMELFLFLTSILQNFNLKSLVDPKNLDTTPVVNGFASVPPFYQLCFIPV

Regarding `CC(C)C[C@@H](CC(=O)N[C@H](CC(=O)N[C@@H]1CCCC[C@H]1C(=O)N[C@H](CC(=O)N[C@@H](CCC(=O)O)CC(=O)O)Cc1c[nH]c2ccccc12)C(C)C)NC(=O)[C@@H]1CCCC[C@H]1N`, the Potency result in assay [1], in assay [3], in assay [4], in assay [5], in assay [6] and in assay [7] was “inactive” in each case. Besides, the Potency in assay [2] is > 46 µM.
Consider `CC(C)[C@@H](CC(=O)N[C@@H]1CCCC[C@H]1C(=O)N[C@H](CC(=O)N[C@@H](CCC(=O)O)CC(=O)O)Cc1ccccc1)NC(=O)C[C@H](CO)NC(=O)[C@@H]1CCCC[C@H]1N`, for which the Potency entry in assay [1], in assay [3], in assay [4] and in assay [6] was “inactive” throughout. Further, the Potency in assay [2] is > 46 µM.
As to `CC(C)[C@@H](CC(=O)N[C@@H]1CCNC[C@H]1C(=O)N[C@H](CC(=O)N[C@@H](CCC(=O)O)CC(=O)O)Cc1c[nH]c2ccccc12)NC(=O)C[C@H](Cc1ccccc1)NC(=O)[C@@H]1CCCC[C@H]1N`, the Potency in assay [1] is 31.6 µM (active); in assay [2], > 46 µM. In addition, the Potency entry in assay [3], in assay [4], in assay [5], in assay [6] and in assay [7] was “inactive” throughout.
In the case of `NCCC[C@@H](CC(=O)N[C@@H]1CCCC[C@H]1C(=O)N[C@H](CC(=O)N[C@@H](CCC(=O)O)CC(=O)O)Cc1c[nH]c2ccccc12)NC(=O)C[C@H](Cc1ccccc1)NC(=O)[C@@H]1CNCC[C@H]1N`, the Potency in assay [1] is 15.8 µM (active); in assay [2] it was > 46 µM. In addition, the Potency entry in assay [3], in assay [4], in assay [5], in assay [6] and in assay [7] was “inactive” in each case.
For the compound `CC(C)[C@@H](CC(=O)N[C@@H]1CCNC[C@H]1C(=O)N[C@H](CC(=O)N[C@@H](CCC(=O)O)CC(=O)O)Cc1ccccc1)NC(=O)C[C@H](Cc1c[nH]c2ccccc12)NC(=O)[C@@H]1CCCC[C@H]1N`, the values for the Potency in assay [1] and in assay [2] were 39.8 µM (active) and > 46 µM, respectively. The Potency result in assay [3], in assay [4], in assay [5], in assay [6] and in assay [7] was “inactive” each time.
As for `C/C(=C\CNc1ncnc2c1ncn2[C@@H]1O[C@@H](CO)[C@@H](O)[C@H]1O)CO`, the Potency entry in assay [1], in assay [3], in assay [4], in assay [5], in assay [6] and in assay [7] was “inactive” each time. The Potency in assay [8] was > 46 µM.
As to `NCCC[C@@H](CC(=O)N[C@@H]1CCNC[C@H]1C(=O)N[C@H](CC(=O)N[C@@H](CCC(=O)O)CC(=O)O)Cc1ccccc1)NC(=O)C[C@H](Cc1ccccc1)NC(=O)[C@@H]1CNCC[C@H]1N`, the Potency was 31.6 µM (active) in assay [1] and > 46 µM in assay [2]. Moreover, the Potency result in assay [3], in assay [4], in assay [5], in assay [6] and in assay [7] was “inactive” each time.
